We go through 19 molecules from PubChem BioAssay (NCATS).

Records with an inconclusive call do not appear. This is one part of the list. Calls of active or inactive are those of the source. Unless noted, the call rests on the fitted dose curve; in most records, active means well fitted curve in the direction sought with a large enough effect; inconclusive means small, poorly fitted or top-dose-only effect, or another doubt; inactive means no such curve, though single readings can be large; an effect the other way counts as inactive or inconclusive.

For assay [1], the target named is Thyroid hormone receptor beta (Homo sapiens) (UniProt P10828). Nature of the assay: qHTS assay for small molecule antagonists of thyroid hormone receptor beta signaling (AID 588547; active means well fitted inhibition curve with a large enough effect in the signal ratio, with a control signal flat, not every such curve was filed as active; the % refers to the signal ratio;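 further: cells stimulated with 0.4 nM T3 agonist during compound exposure; on the % scale 0 is the no-effect control and ±100 the full control effect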). The note with it: TR-UAS-bla HEK293, beta-lactamase ratio, antagonist mode, 18 h. The procedure, abridged: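 TR-UAS-bla GripTite HEK293 cells in 2% charcoal/dextran FBS medium were preincubated 4 h at 37 C, given compound (0.59 nM to 92 uM) plus 0.4 nM T3 (final) for 18 h, then CCF4 for 2 h at RT; Hill fit gave IC50.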
Chain of Thyroid hormone receptor beta (Homo sapiens) (P10828 whole entry, looked up): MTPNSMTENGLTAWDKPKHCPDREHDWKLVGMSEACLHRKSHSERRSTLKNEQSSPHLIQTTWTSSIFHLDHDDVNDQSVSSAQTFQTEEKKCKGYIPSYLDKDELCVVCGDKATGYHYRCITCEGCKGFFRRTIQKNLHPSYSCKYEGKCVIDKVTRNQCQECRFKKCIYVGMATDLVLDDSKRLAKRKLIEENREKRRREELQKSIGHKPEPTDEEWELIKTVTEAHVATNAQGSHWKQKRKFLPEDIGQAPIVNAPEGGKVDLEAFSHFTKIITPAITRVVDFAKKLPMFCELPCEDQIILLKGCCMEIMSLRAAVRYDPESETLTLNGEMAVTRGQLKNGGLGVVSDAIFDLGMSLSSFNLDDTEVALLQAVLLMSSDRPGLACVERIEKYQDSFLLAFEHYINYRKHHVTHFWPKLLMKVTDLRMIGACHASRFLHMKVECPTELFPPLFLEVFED

For assay [2], the target named is Vitamin D3 receptor (Homo sapiens) (UniProt P11473). Put plainly: qHTS for Inhibitors of the vitamin D receptor (VDR): Hit Validation in Primary Screen (AID 602199). Further: potency means the concentration at half of the fitted maximal effect. The note with it: VDR-coactivator inhibition assay, qHTS confirmation. The procedure, abridged:
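Fluorescence polarization assay of VDR binding to Alexa 647-labelled SRC2-3 coactivator peptide: 800nM VDR with 5uM LG19078 agonist, compounds, 2 h at room temperature, read Ex 620 nm/Em 688 nm.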
(In qHTS, concentration-response curves come from the screen itself.)

Assay [3] has the same target. Nature of the assay: qHTS for Inhibitors of the vitamin D receptor (VDR): Hit Validation using a Fluorescein Assay (AID 602200). Further: potency means the concentration at half of the fitted maximal effect. The note with it: VDR-coactivator binding, fluorescein fluorescence polarization. The procedure, abridged: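 Fluorescence polarization (Ex 495 nm/Em 520 nm) read after 2 h at room temperature, reporting disruption of binding between 1.5 uM VDR-LBD, liganded by 5 uM LG19078, and 5 nM fluorescein-labelled SRC2-3 coactivator peptide (final concentrations).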

Assay [4] is described as follows: qHTS for Inhibitors of the vitamin D receptor (VDR): Hit Validation using a Texas Red Assay (AID 602201). Further: potency means the concentration at half of the fitted maximal effect. The note with it: VDR coregulator binding, Texas Red fluorescence polarization, agonist-bound VDR ligand-binding domain; series mostly up to 57.1 µM. The procedure, abridged:
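Fluorescence polarization (Ex 595/Em 615 nm) of Texas Red (7 nM) with 1.5 uM VDR-LBD and LG19078 (final concentrations). Compounds were incubated for 2 hours at room temperature.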

Assay [5] concerns the target Vitamin D3 receptor (Homo sapiens) (UniProt P11473). Put plainly: qHTS for Inhibitors of the vitamin D receptor (VDR): Hit Validation using a Beta-Lactamase Assay (AID 602202). Further: potency means the concentration at half of the fitted maximal effect. As to conditions: VDR beta-lactamase reporter cells, FRET ratio, cells co-treated with VDR agonist LG190178; series mostly up to 46.1 µM. The procedure, abridged: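 Stably transfected HEK293 cells express a VDR–GAL4 DNA-binding-domain fusion driving a UAS beta-lactamase reporter, stimulated by agonist LG190178. Compounds were added 4 h after plating and incubated 18 h. A FRET beta-lactam substrate was then added for 2 h and cleaved substrate emission read at 447 nm.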

The nature of assay [6]: qHTS assay for small molecule agonists of the antioxidant response element (ARE) signaling pathway (AID 651741; active means well fitted activation curve with a large enough effect in the signal ratio; the % refers to the signal ratio; further: potency means the concentration at half of the fitted maximal effect; on activation: % of control where 0% means no effect). The note with it: HepG2 ARE-bla reporter, beta-lactamase FRET ratio, 16 h; series mostly up to 96 µM. The procedure, abridged: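 Beta-lactamase reporter expression driven by the antioxidant response element in HepG2 cells was detected by fluorescence with LiveBLAzer B/G FRET substrate (2 h, room temperature) following 16 h compound treatment at 37 C.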

Assay [7] addresses Peroxisome proliferator-activated receptor gamma (Homo sapiens) (UniProt P37231). Put plainly: qHTS assay for small molecule agonists of peroxisome proliferator-activated receptor gamma signaling (AID 588536; active means well fitted curve in the direction sought with a large enough effect in the signal ratio, with a control signal flat, not every such curve was filed as active; the % refers to the signal ratio;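 further: 0% = DMSO basal wells and 100% = rosiglitazone at 2 µM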). As to conditions: HEK293 PPARg-UAS-bla, beta-lactamase ratio, 16 h, percent of rosiglitazone response, DMSO as zero; series mostly up to 76.7 µM. The procedure, abridged:
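This is an agonist-mode beta-lactamase reporter assay in HEK293 PPAR-gamma-UAS-bla cells with 1% charcoal/dextran FBS. Compound titrations ran 16 h at 37 C before CCF4 detection. EC50 and efficacy are Hill fits scaled to 2 uM rosiglitazone (100%) and DMSO basal.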

The target is the same in assay [8]. Put plainly: qHTS assay for small molecule antagonists of peroxisome proliferator-activated receptor gamma signaling (AID 588537; active means well fitted inhibition curve with a large enough effect in the signal ratio, with a control signal flat, not every such curve was filed as active; the % refers to the signal ratio;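 further: reporter cells co-stimulated with 50 nM rosiglitazone agonist during compound treatment; % of control where 0% means no effect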). As to conditions: HEK293 PPARg-UAS-bla, beta-lactamase ratio, antagonist mode; series mostly up to 76.8 µM. The procedure, abridged: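 HEK293 cells, PPAR-gamma-UAS-bla, 3000/well. Pre-incubation 6-6.5 h, 37 C. Compound titration with rosiglitazone 50 nM final, 16 h. CCF4 dye, 2 h RT, dual-emission fluorescence.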

A short description of assay [9]: qHTS assay for small molecule agonists of retinoid X receptor alpha signaling (AID 588544). The note with it: HEK293T RXRa-UAS-bla, beta-lactamase reporter, 18 h; 530 nm emission.

Chain of Peroxisome proliferator-activated receptor gamma (Homo sapiens) (P37231 whole entry, looked up): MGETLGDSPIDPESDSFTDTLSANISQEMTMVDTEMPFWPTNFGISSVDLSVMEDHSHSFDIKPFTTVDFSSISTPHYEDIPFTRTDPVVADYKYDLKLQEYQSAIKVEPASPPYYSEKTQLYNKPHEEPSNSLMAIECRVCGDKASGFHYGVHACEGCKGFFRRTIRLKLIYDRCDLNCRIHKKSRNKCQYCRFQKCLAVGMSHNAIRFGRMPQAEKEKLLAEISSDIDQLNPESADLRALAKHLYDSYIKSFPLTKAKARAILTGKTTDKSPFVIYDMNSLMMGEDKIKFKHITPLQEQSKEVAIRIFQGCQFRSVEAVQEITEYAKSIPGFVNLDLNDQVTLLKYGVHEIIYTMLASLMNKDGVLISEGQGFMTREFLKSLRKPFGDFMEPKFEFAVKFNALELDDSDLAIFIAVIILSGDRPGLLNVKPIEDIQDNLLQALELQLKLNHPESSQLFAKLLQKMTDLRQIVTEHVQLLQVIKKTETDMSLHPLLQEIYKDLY
Chain of Vitamin D3 receptor (Homo sapiens) (P11473 whole entry, looked up, the tested form may be a part): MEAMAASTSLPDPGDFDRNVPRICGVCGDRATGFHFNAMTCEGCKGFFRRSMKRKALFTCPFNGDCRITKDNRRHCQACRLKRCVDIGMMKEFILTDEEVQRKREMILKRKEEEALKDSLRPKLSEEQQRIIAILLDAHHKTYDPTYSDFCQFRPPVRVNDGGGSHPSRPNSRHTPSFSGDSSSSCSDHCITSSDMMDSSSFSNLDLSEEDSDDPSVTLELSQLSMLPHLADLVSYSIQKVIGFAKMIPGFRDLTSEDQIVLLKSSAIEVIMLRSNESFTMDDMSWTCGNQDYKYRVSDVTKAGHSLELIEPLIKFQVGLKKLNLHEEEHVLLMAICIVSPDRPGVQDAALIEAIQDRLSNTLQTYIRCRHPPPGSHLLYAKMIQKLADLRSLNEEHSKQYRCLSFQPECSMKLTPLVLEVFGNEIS

On to `CN(C)c1ccc(C(c2ccccc2)c2ccc(N(C)C)cc2)cc1`, for which the activity change % (negative = inhibition) in [1] was 13.2% (inactive).

Turning to `CC(=O)N1CC[n+]2c(-c3ccc([N+](=O)[O-])cc3)csc21`, the Potency in assay [2] is 10 µM (active); in assay [3] it was 3.98 µM (active); in assay [4], 7.08 µM (active). In addition, the Potency result in assay [5] was “inactive”.

As to `C=CC(=O)OCCOCC(CC)(COCCOC(=O)C=C)COCCOC(=O)C=C`, the Potency in assay [6] was 30.6 µM (active).

For the molecule `Cc1cc(C)nc(S/C=C/C(=O)c2ccccc2)n1`, the Potency in assay [2] is 3.55 µM (active); in [3], 3.55 µM (active); in [4] it was 14.1 µM (active); in [5], 3.26 µM (active).

Turning to `Cc1nc(-c2ccccc2)sc1C(=O)/C=C/c1ccccc1`, the Potency in assay [2] is 16.8 µM (active).

As to `Brc1ccc(Oc2ccc(Br)cc2)cc1`, in assay [1], the activity change % (negative = inhibition) is 11% (inactive). In assay [6], the Potency entry was “inactive”.

Take `Nc1ccc(Nc2ccccc2)cc1`: in [7], the outcome was inactive.

Take `COC(=O)c1sc(-c2ccc(C(C)(C)C)cc2)cc1NC(=O)/C=C/C(=O)O`: the Potency was 11.9 µM (active) in [2] and 14.1 µM (active) in assay [3].

On to `O=C(Cl)c1cccc(C(=O)Cl)c1`, for which, in assay [7], the outcome was inactive. Also, the Potency result in assay [8] and in [6] was “inactive” throughout. Further, the max response in [9] was -7.46%. Moreover, the activity change % (negative = inhibition) in assay [1] was -4.29% (inactive).

For the molecule `O=[N+]([O-])c1c(NCCO)cc(Sc2nc3ccccc3s2)c2nonc12`, the Potency in [2] was 3.36 µM (active).

Take `c1ccc2c(C[n+]3csc4ccccc43)cccc2c1`: the Potency in assay [2] is 5.62 µM (active); in assay [3], 7.08 µM (active); in assay [4], 10 µM (active). Besides, in assay [5], the Potency entry was “inactive”.

For the molecule `OCCOCCOCCOCCOCCO`, the Potency result in assay [8] and in assay [6] was “inactive” each time. Further, the max response in [9] turned out to be 5.49%.

`O=c1oc(=O)c2cc3c(=O)oc(=O)c3cc12`: in assay [7], the result was inactive. In assay [9], the max response was -7.31%. Also, the activity change % (negative = inhibition) in [1] was -2.54% (inactive). Besides, the Potency entry in assay [6] is “inactive”.

`CCCOC(=O)NCCCN(C)C`: the Potency entry in assay [8] was “inactive”. Also, in [1], the activity change % (negative = inhibition) is 1.87% (inactive).

Regarding `S=C([S-])NCCNC(=S)[S-].[Mn+2]`, in assay [7], the result was inactive. In addition, in assay [1], the activity change % (negative = inhibition) is -12.7% (inactive).

For the molecule `O=C1C=C(c2ccc(Cl)cc2)C(=O)N1Nc1ccccc1`, the Potency in assay [2] was 2.99 µM (active); in assay [3], 1.78 µM (active).

`Cc1ccc(O)c(NC(=O)CCS(=O)(=O)c2nc(-c3ccc4c(c3)OCO4)cc(C(F)(F)F)n2)c1`: the Potency in assay [2] is 14.1 µM (active); in assay [3], 6.31 µM (active); in [4], 28.2 µM (active); in assay [5], 23.1 µM (active).

For the molecule `C=C(C)C(=O)OCCC[Si](Cl)(Cl)Cl`, the result in assay [7] was inactive. Moreover, the Potency entry in [8] was “inactive”. The max response in assay [9] was -12.2%.

Take `C[C@@H](NC(=O)OC(C)(C)C)c1nnc(S(=O)(=O)Cc2ccccc2)o1`: the Potency in assay [2] is 11.2 µM (active); in [3], 17.8 µM (active); in assay [4], 11.2 µM (active); in assay [5], 23.1 µM (active).
